Most compounds without a hit are left out; they make up all but 2.4% or so of the library.
Pol kappa inh – blocks human DNA polymerase kappa activity; Potency, µM (top dose mostly 107 µM), for the others: at the highest dose activity, negative = inhibition, actives largely listed as inhibitors; Q9UBT6; purified Pol kappa, fluorescent DNA synthesis assay, 10 min; AID 588579; 400,000 tested, 0.53% active; note: % is set by controls: 0 for no effect and ±100 for the full control effect
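10 nM Pol kappa preincubated 15 min at room temperature with compounds, then reaction started with substrate at 50 nM final. Fluorescence read kinetically at 0 and 10 min; buffer-only wells served as negative control.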
GLS inh – blocks human kidney-isoform glutaminase activity | 410,000 tested, 0.21% active | Potency, µM (titrated, usually from 45.5 µM), for inactives: at the top dose activity change, negative = inhibition, most hits filed as inhibitors | AID 624170 | O94925 | GLS enzymatic activity, qHTS titration; note: % is set by controls: 0 for no effect and ±100 for the full control effect
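Read-out is an Amplex red fluorescence increase coupled through glutamate oxidase and HRP, measured before and after 30 min room-temperature incubation. hKGA is in 45 mM KH2PO4 (pH 8.2) with 0.02% Tween-20; glutamine added as 1mM solution.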
POLB inh – DNA polymerase beta (human) inhibition; P06746; Pol beta primer extension/strand displacement, fluorescence kinetic; Potency, µM (top dose mostly 114 µM), for the others: at the top dose activity change, negative = inhibition, most hits filed as inhibitors; 340,000 tested, 1.3% active; note: % is set by controls: 0 for no effect and ±100 for the full control effect
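Human Pol beta at 10 nM; strand-displacement substrate 50 nM final. Compound exposure 15 min at room temperature before start, reaction 10 min at room temperature.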
Pol eta inh – DNA polymerase eta (human) inhibition. Q9Y253. recombinant Pol eta, fluorescent DNA replication assay. Potency, µM (highest dose often 114 µM), without a hit: top-dose activity change, negative = inhibition, hits mostly inhibitors. 390,000 tested, 1.2% active; note: % is set by controls: 0 for no effect and ±100 for the full control effect
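Pol eta (10 nM) was preincubated with compounds for 15 min at room temperature, after which fluorescent replication substrate (50 nM final) was added to start the reaction. Fluorescence was read kinetically at 0 and 10 min.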
GCN5L2 inh – GCN5L2 (KAT2A) acetyltransferase inhibition | Q92830 | 390,000 tested, 0.21% active | Potency, µM (series often up to 58.9 µM), without a hit: at the highest dose activity change, negative = inhibition, hits mostly inhibitors | GCN5L2 HAT assay, ThioGlo1 CoA-SH fluorescence; note: % is set by controls: 0 for no effect and ±100 for the full control effect
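qHTS, 1536-well. 20nM enzyme, pH 7.5 HEPES/EDTA/Tween-20 buffer; 15 min compound preinc., RT. Start: 75uM H3(1-25), 70uM AcCoA, 50uM ThioGlo1. Read Ex340/Em540 at t=0 (autofluorescence flag) and t=20 min.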
POLI inh – inhibitors of human DNA polymerase iota; Q9UNA4; Potency, µM (doses to about 115 µM), for inactives: top-dose activity, negative = inhibition, hits mostly inhibitors; 390,000 tested, 1% active; Pol iota fluorescent replication assay, 10 min
Target sequence (Q9UNA4 whole entry, looked up): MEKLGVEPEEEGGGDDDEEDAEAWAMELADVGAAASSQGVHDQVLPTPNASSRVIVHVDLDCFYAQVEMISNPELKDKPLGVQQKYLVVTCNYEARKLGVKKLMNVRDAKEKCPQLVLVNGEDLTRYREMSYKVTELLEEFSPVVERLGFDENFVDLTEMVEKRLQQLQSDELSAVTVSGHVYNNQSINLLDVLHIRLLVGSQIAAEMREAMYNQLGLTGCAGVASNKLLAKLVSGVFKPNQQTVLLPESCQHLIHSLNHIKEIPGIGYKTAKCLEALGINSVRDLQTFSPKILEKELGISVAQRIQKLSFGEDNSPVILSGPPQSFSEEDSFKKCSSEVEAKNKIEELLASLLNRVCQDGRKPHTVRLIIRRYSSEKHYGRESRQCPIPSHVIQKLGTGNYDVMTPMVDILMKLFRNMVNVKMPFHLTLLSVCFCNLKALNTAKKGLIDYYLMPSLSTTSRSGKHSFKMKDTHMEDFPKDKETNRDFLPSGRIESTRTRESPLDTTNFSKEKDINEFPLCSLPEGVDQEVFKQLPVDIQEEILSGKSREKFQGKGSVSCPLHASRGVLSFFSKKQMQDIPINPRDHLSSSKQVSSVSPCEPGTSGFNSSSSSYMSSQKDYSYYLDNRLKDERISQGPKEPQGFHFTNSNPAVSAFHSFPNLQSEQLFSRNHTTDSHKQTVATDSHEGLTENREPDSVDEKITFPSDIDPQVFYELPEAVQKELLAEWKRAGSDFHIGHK
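Fluorescent replication assay read twice, at 0 min and 10 min after adding 50 nM (final) substrate. Enzyme (10 nM) and compounds were first incubated 15 min at room temperature; enzyme-free buffer wells were negative controls.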
An asterisk follows results filed as active; [ ] = dose if it differs, or a comment. Calls come from the whole dose curve; as a rule, active = well fitted inhibition curve with a large enough effect; inconclusive = small, poorly fitted or top-dose-only effect, or another doubt; inactive = no such curve, though single readings can be large or run the other way. Potency is the fitted concentration of half-maximal effect.

`CCOc1ccc(C[C@H]2NC(=O)CCSSC[C@@H](C(=O)N3CCC[C@H]3C(=O)N[C@@H](CCCN)C(=O)NCC(N)=O)NC(=O)[C@H](CC(N)=O)NC(=O)[C@H]([C@@H](C)O)NC(=O)[C@H]([C@@H](C)CC)NC2=O)cc1` gave Pol kappa inh -7.4%[12 µM], GLS inh -0.2% and GCN5L2 inh 0.0%.
`Cc1cccc(NC(=O)Cn2cc(C(=O)c3ccco3)c3ccccc32)c1C` gave Pol kappa inh -38.9%, GLS inh -0.3%, POLB inh inconclusive, Pol eta inh 79.4µM*, GCN5L2 inh 0.5% and POLI inh inconclusive.
O=C1CC(NS(=O)(=O)c2ccc([N+](=O)[O-])cc2)CN1c1ccc2c(c1)OCCO2 (stereo unspecified) was read as Pol kappa inh -8.3%, GLS inh -0.1%, Pol eta inh 2.0%, GCN5L2 inh -6.3% and POLI inh 17.0%.
For Cc1cccc(N2CCN(Cc3cc(=O)n4ccsc4n3)CC2)c1C the results were Pol kappa inh -0.6%, GLS inh 11.5%, POLB inh 6.8%, Pol eta inh -13.7%, GCN5L2 inh -3.7% and POLI inh 13.1%.
`O=C(CC(Cl)(Cl)Cl)N1CCN(/[N+]([O-])=N/Oc2ccc([N+](=O)[O-])cc2[N+](=O)[O-])CC1` gave Pol kappa inh -9.3% and POLI inh inconclusive.
For COc1cccc(CNc2ccc3[nH]c(=O)[nH]c3c2)c1OCc1ccccc1 the results were Pol kappa inh -1.7%, GLS inh 15.8µM*, POLB inh 22.8%, Pol eta inh -21.2%, GCN5L2 inh -2.9% and POLI inh 90.0%.
O=C1OC2(c3cc(I)c(O)c(I)c3Oc3c2cc(I)c(O)c3I)c2c(Cl)c(Cl)c(Cl)c(Cl)c21 was read as Pol kappa inh 7.52µM* and GCN5L2 inh 3.16µM*.
For O=C(Cn1cnc2c(nnn2-c2cccc(F)c2)c1=O)Nc1ccc2c(c1)OCCO2 the results were Pol kappa inh -11.0%, GLS inh -3.9%, POLB inh 21.8%, Pol eta inh 1.4%, GCN5L2 inh 0.2% and POLI inh 11.8%.
C=CCn1c(SC(F)F)nc2scc(-c3ccco3)c2c1=O was read as Pol kappa inh -10.3%, GLS inh 5.3%, POLB inh 9.3%, Pol eta inh -18.2%, GCN5L2 inh -18.7% and POLI inh 8.7%.
`CNC(=O)c1c[nH]n2c(=O)c(Cc3ccccc3F)c(C)nc12` gave Pol kappa inh -2.5%, GLS inh 8.7%, POLB inh inconclusive, Pol eta inh -6.9%, GCN5L2 inh -4.0% and POLI inh -21.9%.
`Oc1ccccc1N=Cc1sc2ccccc2c1Cl` gave Pol kappa inh -7.7%, GLS inh 21.5%, POLB inh 28.5%, Pol eta inh 2.4%, GCN5L2 inh -5.7% and POLI inh 11.0%.
Screening CC1=CC(=O)C(C(C)C)=C/C1=C(\c1cc(C(C)C)c(OP(=O)(O)O)cc1C)c1ccccc1C(=O)O returned Pol kappa inh -19.9%, GLS inh inconclusive, POLB inh 50.1µM*, Pol eta inh 79.4µM*, GCN5L2 inh -22.1% and POLI inh 50.9%.
For O=C(Nc1ccc(C(F)(F)F)cc1)c1ccc2nc[nH]c2c1 the results were Pol kappa inh -0.9%, GLS inh -2.0%, POLB inh -0.7%, Pol eta inh -11.3%, GCN5L2 inh 0.3% and POLI inh -28.0%.
Cc1ccc(CSCCNC(=O)CN(c2cc(C)ccc2C)S(C)(=O)=O)cc1 was read as Pol kappa inh -3.5%, GLS inh 3.1%, POLB inh -10.2%, Pol eta inh -8.8%, GCN5L2 inh -2.4% and POLI inh 0.5%.
Screening CCc1ccc(NS(=O)(=O)c2[nH]ncc2C(=O)OC)cc1 returned Pol kappa inh -26.0%, GLS inh inconclusive, POLB inh inconclusive, Pol eta inh -12.4%, GCN5L2 inh -3.4% and POLI inh 79.4µM*.
Screening CC1CCN(CCCCOc2ccccc2[N+](=O)[O-])CC1 returned Pol kappa inh -9.2%, GLS inh -1.7%, POLB inh 23.8%, Pol eta inh -5.7%, GCN5L2 inh -1.7% and POLI inh 79.4µM*.
`CC1(C)S[C@H]2C(NC(=O)[C@@H](N)c3ccc(O)cc3)C(=O)N2[C@@H]1C(=O)O` (stereo partly specified) gave Pol kappa inh inconclusive, GLS inh 14.1µM* and GCN5L2 inh -5.2%.
Screening CC(C)NC(=O)CC(=O)N/N=C/c1cccs1 returned Pol kappa inh -2.2%, GLS inh -2.6%, POLB inh 14.1µM*, Pol eta inh -1.4%, GCN5L2 inh -1.8% and POLI inh 25.0%.
For CCOc1ccc(-n2ccc(=O)c(C(=O)Nc3ccc(S(=O)(=O)Nc4ncccn4)cc3)n2)cc1 the results were Pol kappa inh -8.7%, GLS inh 0.5%, POLB inh -1.7%, Pol eta inh inconclusive, GCN5L2 inh -27.2% and POLI inh 41.0%.
Screening O=c1c2ccccc2oc2cc(OCc3cccc(F)c3)cc(O)c12 returned Pol kappa inh inconclusive, GLS inh -6.0%, POLB inh 22.4µM*, Pol eta inh -1.0%, GCN5L2 inh -14.0% and POLI inh inconclusive.
Screening Cc1cccc(NS(=O)(=O)c2ccc3c(c2)CC(C)N3C(=O)C2CCC2)c1C (stereo unspecified) returned Pol kappa inh -10.3%, GLS inh -2.4%, POLB inh -18.6%, Pol eta inh -15.2%, GCN5L2 inh -16.1% and POLI inh -4.8%.
`CCc1ccc(NC(=O)C2CCN(C(=O)N3CC(CC)Oc4ccccc43)CC2)cc1` (stereo unspecified) gave Pol kappa inh -12.5%, GLS inh -3.3%, POLB inh -16.2%, Pol eta inh -10.9%, GCN5L2 inh -14.3% and POLI inh 3.2%.
Screening O=C(O)CCCCCN1C(=O)/C(=C\c2ccncc2)SC1=S returned Pol kappa inh -9.6%, GLS inh 9.5%, POLB inh 1.3%, Pol eta inh -15.1%, GCN5L2 inh -0.3% and POLI inh inconclusive.
`O=C(c1ccc2c(c1)N(Cc1cccc(F)c1)C(=O)c1ccccc1S2)N1CCOCC1` gave Pol kappa inh -16.4%[60.1 µM], GLS inh 1.2%, POLB inh 50.1µM*, Pol eta inh inconclusive, GCN5L2 inh -11.0% and POLI inh inconclusive.
NC(=O)c1c(NC(=O)c2ccncc2)sc2c1CCCC2 was read as Pol kappa inh -0.3%, GLS inh -9.1%, POLB inh -24.4%, Pol eta inh 5.8%, GCN5L2 inh -11.5% and POLI inh 4.6%.
Screening CC(=O)N1CCCC1c1nc2ccccc2n1Cc1cccc(C)c1 (stereo unspecified) returned Pol kappa inh -12.1%, GLS inh -15.2%, POLB inh -9.7%, Pol eta inh -14.9%, GCN5L2 inh 2.1% and POLI inh 16.5%.
Screening CNc1cc(C)c(C#N)c2nc3ccccc3n12 returned Pol kappa inh -14.6%, GLS inh -5.4%, POLB inh 0.9%, Pol eta inh -3.2%, GCN5L2 inh -22.2% and POLI inh 41.9%.
`CCNc1ncc2nc(-c3cccs3)c(=O)n(CCc3ccccc3)c2n1` gave Pol kappa inh -1.4%[60.1 µM] and GCN5L2 inh -7.5%.
Cc1cc(C)c2c(c1)c(C)cc1nnc(SCC(=O)c3ccc(F)cc3)n12 was read as Pol kappa inh -6.9%, GLS inh -3.2%, POLB inh inconclusive, Pol eta inh -21.2%, GCN5L2 inh -6.4% and POLI inh 15.5%.
For C=CCn1c(SCc2nc3sc(C(=O)O)c(C)c3c(=O)[nH]2)nnc1-c1ccccc1 the results were Pol kappa inh -37.3%, GLS inh -4.4%, POLB inh -0.2%, Pol eta inh 31.6µM*, GCN5L2 inh -4.8% and POLI inh inconclusive.

Source: PubChem (National Center for Advancing Translational Sciences (NCATS))
